# Test results taken from PubChem BioAssay.
# A number with no mark means an inactive call. Entries that show only a call come without a potency. For some of these results: Potency and affinity values are given separately. The source made the active and inactive calls. Unless noted, how the calls were made is not given here.
# Tests used:
# [1] = antimalarial activity against Dd2 strain (AID 2302;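 active means growth inhibition above 50% at the single 2 µM test dose, taken to imply half-maximal potency below 2 µM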); conditions: P. falciparum Dd2 in RBCs, LDH growth readout, 72 h; at 2 µM; active compounds read high
# [2] = HepG2 cytotoxicity, primary screen, cytotoxicity control for P. falciparum antimalarial project, cell-based, ATP luminescence (AID 2303;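 active means inhibition above 50%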); conditions: HepG2 viability, 24-48 h, at 10 µM, active compounds read high
# [3] = target: L-lactate dehydrogenase (Plasmodium falciparum (isolate CDC / Honduras)) (UniProt Q27743); assay: PfLDH activity inhibition – cell lysate, 3D7 strain, counter-screen for P. falciparum growth inhibition project (AID 2304); conditions: P. falciparum 3D7 crude extract, LDH APAD/NBT absorbance; at 2 µM; active compounds read high
# [4] = inhibition of 3D7 malaria parasite growth – strain 3D7 (AID 2306); conditions: P. falciparum 3D7 erythrocytic growth, LDH absorbance, 72 h; at 2 µM; active compounds read high
# [5] = target: Calcium-dependent protein kinase 1 (Plasmodium falciparum (isolate 3D7)) (UniProt P62344); assay: PfCDPK1 kinase inhibitors, biochemical, TCAMS library (AID 1159585; cut-off not given, nearly all actives have IC50 up to about 0.98 µM;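 further: inhibitors leave more ATP so luminescence rises with inhibition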); conditions: recombinant PfCDPK1, Kinase-Glo ATP depletion luminescence
# [6] = target: Plasmodium falciparum protein kinase 6 (PK6, PF3D7_1337100) (UniProt Q8IDW1); assay: PfPK6 kinase inhibitors, biochemical, TCAMS library (AID 1159586); conditions: recombinant PfPK6, Kinase-Glo ATP depletion luminescence
# [7] = target: Protein kinase 7 (PK7), Plasmodium falciparum 3D7 (PF3D7_0213400) (UniProt Q7YTF7); assay: inhibition of Plasmodium PK7 catalytic activity – biochemical, TCAMS antimalarial set, Kinase-Glo luminescence (AID 1159587); conditions: recombinant PfPK7, Kinase-Glo ATP depletion luminescence
# [8] = target: Calcium-dependent protein kinase 4 (Plasmodium falciparum (isolate 3D7)) (UniProt Q8IBS5); assay: PfCDPK4 kinase inhibitors, biochemical, TCAMS library (AID 1159588; cut-off not given, nearly all actives have IC50 up to about 0.91 µM); conditions: recombinant PfCDPK4, Kinase-Glo ATP depletion luminescence
# Chain of Calcium-dependent protein kinase 4 (Plasmodium falciparum (isolate 3D7)) (Q8IBS5 whole entry, looked up): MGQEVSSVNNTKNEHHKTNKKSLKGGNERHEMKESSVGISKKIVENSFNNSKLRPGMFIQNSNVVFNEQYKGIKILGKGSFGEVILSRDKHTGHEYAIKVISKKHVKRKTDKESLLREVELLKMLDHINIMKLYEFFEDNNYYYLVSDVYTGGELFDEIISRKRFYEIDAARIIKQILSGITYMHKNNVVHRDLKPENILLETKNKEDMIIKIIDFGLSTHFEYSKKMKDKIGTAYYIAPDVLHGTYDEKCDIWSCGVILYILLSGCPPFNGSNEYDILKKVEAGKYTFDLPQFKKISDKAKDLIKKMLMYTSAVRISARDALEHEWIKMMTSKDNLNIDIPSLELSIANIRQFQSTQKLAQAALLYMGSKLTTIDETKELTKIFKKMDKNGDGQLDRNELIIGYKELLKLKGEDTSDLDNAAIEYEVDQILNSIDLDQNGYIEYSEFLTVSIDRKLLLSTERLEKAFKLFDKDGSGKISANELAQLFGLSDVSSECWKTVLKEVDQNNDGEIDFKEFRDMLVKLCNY
# Chain of L-lactate dehydrogenase (Plasmodium falciparum (isolate CDC / Honduras)) (Q27743 whole entry, looked up): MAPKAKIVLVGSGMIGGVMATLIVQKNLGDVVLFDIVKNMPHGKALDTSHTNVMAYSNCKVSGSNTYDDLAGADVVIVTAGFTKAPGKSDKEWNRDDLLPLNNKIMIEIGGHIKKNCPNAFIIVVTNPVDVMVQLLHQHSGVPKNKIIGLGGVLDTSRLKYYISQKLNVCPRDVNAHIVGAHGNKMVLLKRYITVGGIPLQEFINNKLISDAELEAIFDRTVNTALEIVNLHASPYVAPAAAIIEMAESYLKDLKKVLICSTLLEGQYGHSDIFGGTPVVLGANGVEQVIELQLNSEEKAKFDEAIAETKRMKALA
# Chain of Plasmodium falciparum protein kinase 6 (PK6, PF3D7_1337100) (Q8IDW1 1-305): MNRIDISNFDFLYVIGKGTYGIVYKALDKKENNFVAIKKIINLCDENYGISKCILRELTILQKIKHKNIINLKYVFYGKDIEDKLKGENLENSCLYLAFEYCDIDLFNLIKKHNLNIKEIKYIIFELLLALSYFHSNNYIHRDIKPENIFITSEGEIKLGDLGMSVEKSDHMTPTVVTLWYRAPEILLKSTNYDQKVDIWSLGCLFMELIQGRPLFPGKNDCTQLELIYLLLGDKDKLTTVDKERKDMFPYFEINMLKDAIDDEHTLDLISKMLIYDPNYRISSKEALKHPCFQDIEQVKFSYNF
# Chain of Protein kinase 7 (PK7), Plasmodium falciparum 3D7 (PF3D7_0213400) (Q7YTF7 1-343): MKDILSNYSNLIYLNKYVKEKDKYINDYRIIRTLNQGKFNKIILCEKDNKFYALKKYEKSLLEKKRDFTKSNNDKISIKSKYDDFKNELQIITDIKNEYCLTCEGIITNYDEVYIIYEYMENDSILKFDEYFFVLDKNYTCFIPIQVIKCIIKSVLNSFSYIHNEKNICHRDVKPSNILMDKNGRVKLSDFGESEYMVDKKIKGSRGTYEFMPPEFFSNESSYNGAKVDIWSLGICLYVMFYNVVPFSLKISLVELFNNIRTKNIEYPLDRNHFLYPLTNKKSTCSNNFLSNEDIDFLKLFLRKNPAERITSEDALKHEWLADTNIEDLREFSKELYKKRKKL
# Chain of Calcium-dependent protein kinase 1 (Plasmodium falciparum (isolate 3D7)) (P62344 whole entry, looked up): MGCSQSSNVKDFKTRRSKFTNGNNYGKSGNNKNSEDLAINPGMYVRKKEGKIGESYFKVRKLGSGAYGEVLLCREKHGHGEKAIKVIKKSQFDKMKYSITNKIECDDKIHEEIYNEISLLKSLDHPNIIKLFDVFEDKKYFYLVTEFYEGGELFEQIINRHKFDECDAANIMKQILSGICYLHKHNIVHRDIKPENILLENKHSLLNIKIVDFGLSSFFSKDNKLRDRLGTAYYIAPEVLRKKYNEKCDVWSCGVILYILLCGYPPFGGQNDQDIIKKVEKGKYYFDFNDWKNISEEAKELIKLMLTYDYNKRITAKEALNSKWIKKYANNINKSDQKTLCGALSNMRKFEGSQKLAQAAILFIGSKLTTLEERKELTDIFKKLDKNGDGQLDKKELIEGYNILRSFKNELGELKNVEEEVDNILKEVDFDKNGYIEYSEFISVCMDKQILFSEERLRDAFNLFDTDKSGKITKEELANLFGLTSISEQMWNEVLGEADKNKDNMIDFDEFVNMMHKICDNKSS
Compound,growth inhibition [1],inhibition [2],inhibition [3] [%],growth inhibition [4],outcome [5],outcome [6],outcome [7],outcome [8]
Cc1ccc(S(=O)(=O)n2cc(-c3ccnc(N)c3)c3cc(Br)cnc32)cc1,31%,8%,1,98% (active),inactive,inactive,inactive,inactive
CCOc1ccc(C(=O)N2CCOC(CCN3CCC4(CCc5ccccc54)CC3)(c3ccc(Cl)c(Cl)c3)C2)cc1 (stereo not drawn),25%,25%,1,81% (active),inactive,inactive,inactive,inactive
CCCCc1cc(O)c2c(c1)OC(C)(C)C=C2C1=CCN(Cc2ccccc2)CC1,3%,9%,-5,98% (active),inactive,inactive,inactive,inactive
O=C(NCCc1cccc(F)c1)c1cc(Br)cc(N2CCN(c3ccncc3)CC2)c1,86% (active),34%,0,100% (active),inactive,inactive,inactive,inactive
CCOc1cc(C(=O)Nc2cccnc2)cc(Br)c1OCCC(C)C,51% (active),4%,1,88% (active),inactive,inactive,inactive,inactive
O=C(Nc1ccc(CCNCCCc2ccccc2)cc1)Nc1ccc(Cl)c(Cl)c1,99% (active),33%,-1,100% (active),inactive,inactive,inactive,inactive
Cc1cccc2[nH]c(-c3ccc(-c4ccc(CN5CCN(c6cnccn6)CC5)cc4)s3)nc12,42%,11%,-6,94% (active),inactive,inactive,inactive,inactive
CN(CC1CCC(NC(=O)/C=C/c2ccc(Cl)c(Cl)c2)CC1)C1CCC(c2c[nH]c3ccccc23)CC1 (stereo not drawn),53% (active),53% (active),-3,99% (active),inactive,inactive,inactive,inactive
CN(C)CCN1CCN(CCCN2c3ccccc3Sc3ccc(C(F)(F)F)cc32)CC1,61% (active),98% (active),-2,99% (active),inactive,inactive,inactive,inactive
CC[C@H](C)CNC(=O)c1cncc(-c2cccc(CN(C)C3CCN(C)CC3)c2)c1,59% (active),9%,1,101% (active),inactive,inactive,inactive,inactive
Cc1ccc(F)cc1S(=O)(=O)NCC(C)c1ccc(NC(=O)Nc2cccc(F)c2)cc1 (stereo not drawn),5%,20%,2,95% (active),inactive,inactive,inactive,inactive
COc1ccc(NC(=O)[C@H](CC(C)C)Nc2cc(C)nc(Nc3ccccc3)n2)cc1,92% (active),25%,-1,101% (active),inactive,inactive,inactive,inactive
Cc1cccc(CN2CCC(Oc3ccc(NC(=O)c4cccs4)cc3Cl)CC2)n1,88% (active),27%,7,86% (active),inactive,inactive,inactive,inactive
CC(C)(C)c1ccc(CN2CCC(NC(=O)c3ccc(-c4ccccc4F)s3)CC2)cc1,37%,36%,0,85% (active),inactive,inactive,inactive,inactive
O=C(NOCc1ccccc1)c1cc(Cl)ccc1O,-1%,2%,5,83% (active),inactive,inactive,inactive,inactive
COc1ccc(CNC(=O)NC2CCN(c3ccnc(Nc4ccc(F)cc4)n3)CC2)cc1,4%,16%,-6,87% (active),inactive,inactive,inactive,inactive
COc1cc2nc(-c3ccc(Br)cc3)cc(N)c2cc1OC,69% (active),90% (active),-3,98% (active),inactive,inactive,inactive,inactive
Cc1cc2cc(NC(=O)Nc3ccnc4ccccc34)ccc2n1C,33%,17%,4,90% (active),inactive,inactive,inactive,inactive
COc1cc(NC(=O)/C=C/c2cc(F)cc(F)c2F)cc(OCCN2CCC(O)(c3ccccc3)CC2)c1,82% (active),54% (active),6,103% (active),inactive,inactive,inactive,inactive
CC1(CCN2CCC(c3c[nH]c4cnccc34)CC2)CCCc2c(Br)cccc2C1=O (stereo not drawn),66% (active),14%,3,101% (active),inactive,inactive,inactive,inactive
O=C(/C=C/c1ccc(Cl)cc1)NCCCCCN1CCC(C(=O)Nc2ccc(Cl)cc2)CC1,-1%,27%,8,99% (active),inactive,inactive,inactive,inactive

Compound,growth inhibition [1],inhibition [2],inhibition [3] [%],growth inhibition [4],outcome [5],outcome [6],outcome [7],outcome [8]
CN(C)C1CCN(Cc2ccc(N3CCN(Cc4cccc5[nH]ccc45)CC3)nc2)CC1,17%,11%,-2,80% (active),inactive,inactive,inactive,inactive
CC(C)(C)c1ccc2nc(-c3ccc(C(=O)NC4CCN(Cc5ccccc5)CC4)s3)[nH]c2c1,42%,24%,0,91% (active),inactive,inactive,inactive,inactive
Cc1ccc(Cn2ncc(N3CCCNCC3)c(Cl)c2=O)cc1NC(=O)Nc1ccc(-c2ccccc2)cc1,38%,55% (active),1,101% (active),inactive,inactive,inactive,inactive
CCCC(C)Nc1nc(C)cc(N[C@@H](Cc2ccccc2)C(=O)Nc2ccc(OC)cc2)n1 (stereo partly drawn),72% (active),24%,-1,100% (active),inactive,inactive,inactive,inactive
CCc1ccc(NC(=O)c2ccc(CN3CCCN(CCC(C)C)CC3)cc2)cc1,25%,48%,-7,96% (active),inactive,inactive,inactive,inactive
COc1cc(F)c2ncc(Cl)c(CCN3CCC(NCc4ccc5c(n4)NC(=O)CO5)CC3)c2c1,19%,20%,-1,89% (active),inactive,inactive,inactive,inactive
Cc1[nH]c(C)c(-c2ccc(C(F)(F)F)cc2)c(=O)c1Br,96% (active),-5%,-8,98% (active),inactive,inactive,inactive,inactive
Cn1cncc1C(=O)Nc1cccc(-c2cccc(-c3nc4ccc(F)cc4[nH]3)c2)c1,45%,16%,3,102% (active),inactive,inactive,inactive,inactive
CCNC(=O)N1CCc2ccc(Oc3nc(NCc4ccccc4OC)ncc3C)cc2CC1,76% (active),-9%,-9,83% (active),inactive,inactive,inactive,inactive
O=C(/C=C/c1ccc(Cl)c(Cl)c1)NCCCCCN1CCC(c2c[nH]c3c(-c4ccccc4)cccc23)CC1,40%,74% (active),-2,99% (active),inactive,inactive,inactive,inactive
COc1ccc(CC2(c3ccc(F)cc3)N=C(N)N(CCCc3cccnc3)C2=O)cc1 (stereo not drawn),97% (active),12%,0,98% (active),inactive,inactive,inactive,inactive
CN(CC(=O)Nc1ccc(F)c(F)c1F)c1ncnc2sc(-c3ccccc3)cc12,34%,0%,2,95% (active),inactive,inactive,inactive,inactive
CC1CCC2(CC1)N=C(N)N=C(N)N2OCc1cc2ccccc2c2ccccc12 (stereo not drawn),41%,27%,-2,97% (active),inactive,inactive,inactive,inactive
Cc1ccc(C=C2SC(=Nc3ccccc3)NC2=O)c(C)c1,90% (active),1%,-2,93% (active),inactive,inactive,inactive,inactive
COc1cc(C(=O)Nc2cccc(-c3cn4ccc(C)cc4n3)c2)cc(OC)c1OC,83% (active),-1%,1,97% (active),inactive,inactive,inactive,inactive
CCN(CCCN1CCCCC1)c1nccc(Nc2ccc(Cl)cc2)n1,63% (active),19%,-1,89% (active),inactive,inactive,inactive,inactive
O=C(NCC1CCN(Cc2ccsc2)C1)c1cc(-c2cccc(C(F)(F)F)c2)cs1 (stereo not drawn),15%,37%,-2,98% (active),inactive,inactive,inactive,inactive
COc1ccc(NC2=C(c3ccccc3)C(=O)c3ccccc32)cn1,84% (active),-9%,2,96% (active),inactive,inactive,inactive,inactive
O=C(NCc1ccc(Cl)c(Cl)c1)c1ccc(-c2nc3ccc(F)cc3[nH]2)cc1,9%,0%,1,93% (active),inactive,inactive,inactive,inactive
OCC1CCN(Cc2ccc(-c3cccc(-c4nc5ccc(C(F)(F)F)cc5[nH]4)c3)cc2)CC1,73% (active),19%,-4,99% (active),inactive,inactive,inactive,inactive
